This is an account of results in the supplement of paper PMC12297408.

Unmarked numbers belong to inactive results.

The experiment deals with Plasmodium falciparum NF54/iGP1_RE9H ulg8 stage V gametocytes. Kind of experiment: gametocyte viability (luciferase signal relative to DMSO control) (% of DMSO control); higher = less gametocytocidal activity, active = 50 or less. The note with it: exposure time: 72 h. An outline of the steps: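 Compounds from 10 mM DMSO stocks were spotted at nanolitre scale into 96-well plates, and day-12 stage V NF54/iGP1_RE9Hulg8 gametocytes (~2.5% gametocytemia, 3% hematocrit; medium with 0.5% Albumax II) were added to reach 10 µM or 1 µM, one well per concentration. The plates were kept at 37 °C for 72 h. Luminescence was then read on an IVIS Lumina II after mixing 90 µl of culture with 10 µl D-luciferin (30 mg/ml). Viability values are relative to the plate's mean DMSO vehicle signal.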

As to `Cn1cc(-c2cnn3c(N)c(Br)c([C@@H]4CCCNC4)nc23)cn1`, the gametocyte viability runs as follows: (concentration: 1 µM) 114; (concentration: 10 µM) 85.8.

Consider `Nc1ncnc2c1c(-c1cccc(OCc3ccccc3)c1)cn2C1CC(CN2CCCC2)C1` (configuration not stated), for which the gametocyte viability is 94.4 (concentration: 1 µM) and 84 (concentration: 10 µM).

On to `Cn1c(=O)c(F)c(Nc2ccc(I)cc2F)c2c(=O)n(C[C@@H](O)CO)cnc21`, for which the gametocyte viability (concentration: 1 µM) was 108 and the gametocyte viability (concentration: 10 µM) is 114.

`CCS(=O)(=O)c1cccc(-c2cc(C(=O)NC3CCN(C)CC3)c(C)c3[nH]c4ncc(C)cc4c23)c1`: the gametocyte viability (concentration: 1 µM) was 106 and the gametocyte viability (concentration: 10 µM) was 84.2.

Take `O=c1c(-c2ccc(O)cc2)coc2cc(O)ccc12` [Daidzein]: the gametocyte viability was 116 (concentration: 1 µM) and 109 (concentration: 10 µM).

For `O=C(c1ccc(/C=C/c2n[nH]c3ccccc23)cc1)N1CCNCC1`, the gametocyte viability (concentration: 1 µM) is 104 and the gametocyte viability (concentration: 10 µM) is 93.7.

For `Cn1cc(-c2ccc3nnc(C(F)(F)c4ccc5ncccc5c4)n3n2)cn1`, the gametocyte viability runs as follows: (concentration: 1 µM) 98.2; (concentration: 10 µM) 118.

`COc1cc(C=C(C#N)C(N)=O)cc(CSc2nc3ccccc3s2)c1O`: the gametocyte viability was 111 (concentration: 1 µM) and 113 (concentration: 10 µM).

For `Cc1csc(-c2nnc(Nc3ccc(Oc4ncccc4-c4ccnc(N)n4)cc3)c3ccccc23)c1`, the gametocyte viability by setting is: (concentration: 1 µM) 103; (concentration: 10 µM) 112.

`Clc1ccc(C2(c3ccc(-c4cn[nH]c4)cc3)CCNCC2)cc1`: the gametocyte viability (concentration: 1 µM) is 112 and the gametocyte viability (concentration: 10 µM) was 76.9.

`COc1ccc(S(=O)(=O)N(CCO)c2ccccc2CN(C)CC=Cc2ccc(Cl)cc2)cc1`: the gametocyte viability runs as follows: (concentration: 1 µM) 112; (concentration: 10 µM) 102.

Take `CN(C)C/C=C/C(=O)Nc1cc2c(Nc3ccc(F)c(Cl)c3)ncnc2cc1O[C@H]1CCOC1` [Afatinib (BIBW2992)]: the gametocyte viability runs as follows: (concentration: 1 µM) 92; (concentration: 10 µM) 93.5.

Regarding `N#C/C(=C\c1ccc(O)c(O)c1)C(=O)Nc1ccccc1`, the gametocyte viability runs as follows: (concentration: 1 µM) 99.6; (concentration: 10 µM) 104.

Turning to `O=C1NC(=O)/C(=C\c2ccc3nccnc3c2)S1`, the gametocyte viability reads like this: (concentration: 1 µM) 94.4; (concentration: 10 µM) 101.

As to `CC[C@@H]1C(=O)N(C)c2cnc(Nc3ccc(C(=O)N[C@H]4CC[C@H](N5CCN(CC6CC6)CC5)CC4)cc3OC)nc2N1C(C)C` [BI6727 (Volasertib)], the gametocyte viability (concentration: 1 µM) is 84.9 and the gametocyte viability (concentration: 10 µM) was 61.9.

For the compound `COc1cc2nccc(Oc3ccc(NC(=O)Nc4cc(C)on4)c(Cl)c3)c2cc1OC` [Tivozanib (AV-951)], the gametocyte viability (concentration: 1 µM) is 94 and the gametocyte viability (concentration: 10 µM) is 99.8.

As for `Cc1[nH]c(/C=C2\C(=O)Nc3ccccc32)c(C)c1CCC(=O)O`, the gametocyte viability (concentration: 1 µM) was 96.9 and the gametocyte viability (concentration: 10 µM) was 105.

For `FC(F)c1nc2ccccc2n1-c1nc(N2CCOCC2)nc(N2CCOCC2)n1`, the gametocyte viability reads like this: (concentration: 1 µM) 98.5; (concentration: 10 µM) 108.

Consider `CN1CC[C@H](c2c(O)cc(O)c3c(=O)cc(-c4ccccc4Cl)oc23)[C@H](O)C1` [Flavopiridol (Alvocidib)], for which the gametocyte viability runs as follows: (concentration: 1 µM) 99.8; (concentration: 10 µM) 122.

For `CC(=O)c1c(C)c2cnc(Nc3ccc(N4CCNCC4)cn3)nc2n(C2CCCC2)c1=O`, the gametocyte viability was 98 (concentration: 1 µM) and 103 (concentration: 10 µM).

For `COc1cc2c(Oc3ccc4[nH]c(C)cc4c3F)ncnc2cc1OCCCN1CCCC1` [Cediranib (AZD2171)], the gametocyte viability is, setting by setting: (concentration: 1 µM) 88.6; (concentration: 10 µM) 90.7.

For the compound `COc1cc2ncnc(Nc3cccc(Cl)c3)c2cc1OC`, the gametocyte viability is 109 (concentration: 1 µM) and 104 (concentration: 10 µM).

Regarding `CCN(CC)CCNC(=O)c1c(C)[nH]c(/C=C2\C(=O)Nc3ccc(F)cc32)c1C` [Sunitinib Malate (Sutent)], the gametocyte viability (concentration: 1 µM) was 102 and the gametocyte viability (concentration: 10 µM) was 80.7.

Take `CNC(=O)c1c(F)cccc1Nc1nc(Nc2cc3c(cc2OC)CCN3C(=O)CN(C)C)nc2[nH]ccc12`: the gametocyte viability by setting is: (concentration: 1 µM) 103; (concentration: 10 µM) 113.

In the case of `Nc1nc2ncnc-2c[nH]1` [2-Aminopurine], the gametocyte viability by setting is: (concentration: 1 µM) 97.6; (concentration: 10 µM) 103.

For `O=c1c(O)c(-c2ccc(O)c(O)c2)oc2cc(O)cc(O)c12` [Quercetin·2H2O], the gametocyte viability was 102 (concentration: 1 µM) and 95.8 (concentration: 10 µM).

Take `CN(C)Cc1cccc(N=C(c2ccccc2)c2c(O)[nH]c3cc(C(N)=O)ccc23)c1`: the gametocyte viability is, setting by setting: (concentration: 1 µM) 109; (concentration: 10 µM) 122.

With `O=C1NC(=O)/C(=C/c2ccc(-c3ccc(F)cc3O)o2)S1`, the gametocyte viability reads like this: (concentration: 1 µM) 100; (concentration: 10 µM) 110.

In the case of `CO[C@H]1C[C@@H]2CC[C@@H](C)[C@@](O)(O2)C(=O)C(=O)N2CCCC[C@H]2C(=O)O[C@H]([C@H](C)C[C@@H]2CC[C@@H](OP(C)(C)=O)[C@H](OC)C2)CC(=O)[C@H](C)/C=C(\C)[C@@H](O)[C@@H](OC)C(=O)[C@H](C)C[C@H](C)/C=C/C=C/C=C/1C` [Deforolimus (Ridaforolimus)], the gametocyte viability by setting is: (concentration: 1 µM) 90.2; (concentration: 10 µM) 86.2.

In the case of `N#CCNC(=O)c1ccc(-c2ccnc(Nc3ccc(N4CCOCC4)cc3)n2)cc1`, the gametocyte viability by setting is: (concentration: 1 µM) 98.5; (concentration: 10 µM) 97.1.

On to `CNC(=O)c1ccc(C)c(-n2c(C)cc(OCc3ccc(F)cc3F)c(Br)c2=O)c1`, for which the gametocyte viability is, setting by setting: (concentration: 1 µM) 100; (concentration: 10 µM) 108.
